Our source for the Potency and outcome values is PubChem BioAssay (Tox21).

A number with no mark means an inactive call. Results filed as inconclusive are left out. The source made the active and inactive calls. Unless noted, calls come from the whole dose curve; as a rule, active = well fitted curve in the direction sought with a large enough effect in the repeat runs; inconclusive = weak or mixed curves; inactive = no such curve, though single readings can be large; an effect the other way counts as inactive or inconclusive.

Assay [1] is described as follows: qHTS assay to identify small molecule antagonists of the sonic hedgehog signaling (Shh) pathway (AID 1259369; calls by dose curve; note: nearly all actives have a fitted effect of over 45% in size; note: potency is the fitted concentration of half-maximal effect). In short, it runs like this:
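Cells are plated and held 4hr at 37 C, compounds (DMSO) are pinned in, conditioned medium is added to stimulate the pathway, and after 24hr luciferase reagent is added for 30min before luminescence is read.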
(qHTS replaces the single test concentration by a dilution series.)

A short description of assay [2]: qHTS assay to identify small molecule agonists of the estrogen receptor beta (ER-beta) signaling pathway - cell viability counter screen (AID 1259380). Note: nearly all actives have a fitted effect of over 30% in size. Note: potency is the fitted concentration of half-maximal effect. In short, it runs like this:
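Cytotoxicity is measured in parallel with the reporter screen: after 16 hr compound exposure at 37C and a 2 hr LiveBLAzer step, CellTiter-Glo is added to the same ER-beta-UAS-bla HEK293T wells and luminescence read after 30 min.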

Assay [3] deals with Androgen receptor (Homo sapiens) (UniProt P10275). The assay is described as follows: qHTS assay to identify small molecule agonists of the androgen receptor (AR) signaling pathway in the presence of an antagonist (AID 1259381; calls by dose curve; note: nearly all actives have a fitted effect of over 15% in size). The essentials:
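Agonist-mode confirmation screen: human MDA-kb2 cells stably expressing luciferase under an MMTV promoter bearing AR and GR response elements, co-treated with 3.0uM nilutamide (final). Luminescence measured after 16hr compound incubation.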

Assay [4] deals with Estrogen receptor (Homo sapiens) (UniProt P03372). Kind of assay: qHTS assay to identify small molecule agonists of the estrogen receptor alpha (ER-alpha) signaling pathway in the presence of an antagonist (AID 1259383; calls by dose curve; note: top concentration of the series differs between compounds; nearly all actives have a fitted effect of over 15% in size). The essentials:
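Agonist-mode confirmation in the presence of the ER antagonist ICI-182,780 at 10.0nM final. Breast-derived VM7Luc4E2 reporter cells were exposed to compounds for 22hr, and ERE-driven luciferase was quantified by luminescence.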

The nature of assay [5]: qHTS assay to identify small molecule agonists or antagonists of the thyroid stimulating hormone receptor (TSHR) signaling pathway - wild type cell line counter screen (AID 1259384; calls by dose curve). The essentials:
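Wild-type Hek293 cells, 800/well, 18 h at 37C, then compound with Ro20-1724 for 30 min RT. cAMP by HTRF (cAMP-d2/anti-cAMP cryptate), 1 h RT, fluorescence read. 15 concentrations, triplicates.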

The target in assay [6] is Thyrotropin receptor (Homo sapiens) (UniProt P16473). Kind of assay: qHTS assay to identify small molecule antagonists of the thyroid stimulating hormone receptor (TSHR) signaling pathway (AID 1259385; calls by dose curve; note: nearly all actives have a fitted effect of over 20% in size; note: potency is the fitted concentration of half-maximal effect). The essentials:
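TSHR-HEK293 cells (800/well) plated 18 h, then compounds with Ro20-1724 and TSH at 1.5 ng/mL final, 30 min at room temperature. cAMP quantified by HTRF (cAMP-d2/anti-cAMP-cryptate, 1 h); 15 concentrations in triplicate.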

The nature of assay [7]: qHTS assay to identify small molecule agonists of the estrogen receptor alpha (ER-alpha) signaling pathway in the presence of an antagonist - cell viability counter screen (AID 1259386).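 Note: series mostly up to about 92 µM; cells exposed to compounds for 22 h at 37 °C before the viability read; nearly all actives have a fitted effect of over 30% in size.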 The essentials:
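Cytotoxicity was measured in parallel with the ERE-luciferase agonist screen, in the same wells. The cells were VM7Luc4E2, which endogenously express ER-alpha, and treatment was with compounds plus 10.0nM ICI-182,780 for 22hr.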

A short description of assay [8]: qHTS assay to identify small molecule antagonists of the TGF-beta/Smad signaling pathway - cell viability counter screen (AID 1346824). Note: nearly all actives have a fitted effect of over 50% in size. In short, it runs like this:
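SBE-bla HEK 293T cells, incubated overnight, then compound plus 0.25 ng/mL TGF-beta1 (stock added) for 5 hr at 37 C. Viability was read in the same wells by CellTiter-Glo luminescence after 30 min at room temperature.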

Assay [9] in a line: qHTS assay to identify small molecule agonists of the TGF-beta/Smad signaling pathway - cell viability counter screen (AID 1346829). Note: top concentration of the series differs between compounds; nearly all actives have a fitted effect of over 45% in size. In short, it runs like this:
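In parallel with the Smad reporter read, viability of HEK 293T cells stably carrying SBE-bla is quantified by ATP luminescence following 5 hr compound treatment.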

Assay [10] addresses Thyrotropin-releasing hormone receptor (Homo sapiens) (UniProt P34981). Kind of assay: qHTS assay to identify small molecule antagonists of the thyrotropin-releasing hormone receptor (TRHR) signaling pathway (AID 1346877; active = well fitted inhibition curve with a large enough effect in the repeat runs, not every such curve was filed as active; note: series mostly up to about 51 µM). The essentials:
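Antagonism is measured as suppression of the calcium response to 1 nM TRH in TRHR-HEK293 cells that have been dye-loaded for 2 h at 37 °C after overnight plating. Each compound is tested at 15 concentrations in triplicate.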

Assay [11] is described as follows: qHTS assay to identify small molecule agonists of the androgen receptor (AR) signaling pathway in the presence of an antagonist - cell viability counter screen (AID 1259379).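 Note: MDA-kb2 human breast cancer cells carrying an MMTV luciferase reporter; series mostly up to about 92 µM; nearly all actives have a fitted effect of over 25% in size.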 In short, it runs like this:
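Cytotoxicity is assessed by CellTiter-Fluor in MDA-kb2 cells carrying an MMTV-driven luciferase reporter. Cells receive 3.0uM nilutamide plus compounds at 15 concentrations and incubate 16 hr at 37C without CO2 before fluorescence reading.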

Assay [12] deals with Progesterone receptor (Homo sapiens) (UniProt P06401). The assay is described as follows: qHTS assay to identify small molecule agonists of the progesterone receptor (PR) signaling pathway (AID 1346784; calls by dose curve; note: nearly all actives have a fitted effect of over 30% in size). In short, it runs like this:
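Beta-lactamase reporter read-out: after 16 hr compound treatment at 37C and a further 2 hr at room temperature with LiveBLAzer B/G FRET substrate, fluorescence was measured in PR-UAS-bla HEK 293T cells grown in 2% charcoal-stripped serum.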

Assay [13] in a line: qHTS assay to identify small molecule agonists of the progesterone receptor (PR) signaling pathway - cell viability counter screen (AID 1346799; calls by dose curve; note: nearly all actives have a fitted effect of over 45% in size; note: potency is the fitted concentration of half-maximal effect). The essentials:
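Luminescence from CellTiter-Glo, added after the beta-lactamase FRET read in the same wells, gave cytotoxicity in PR-UAS-bla HEK293T cells treated with compounds for 16 hr at 37C.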

The target in assay [14] is Thyrotropin-releasing hormone receptor (Homo sapiens) (UniProt P34981). The assay is described as follows: qHTS assay to identify small molecule agonists of the thyrotropin-releasing hormone receptor (TRHR) signaling pathway (AID 1346891; calls by dose curve; note: series mostly up to about 58 µM). In short, it runs like this:
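Intracellular calcium rise, read as fluorescence every second for 3 min, served as the agonist signal in dye-loaded HEK293 cells expressing TRHR; each compound ran at 15 concentrations in triplicate.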

Assay [15] in a line: qHTS assay to identify small molecule antagonists of the estrogen receptor beta (ER-beta) signaling pathway - cell viability counter screen (AID 1259382). Note: nearly all actives have a fitted effect of over 55% in size. Note: potency is the fitted concentration of half-maximal effect. In short, it runs like this: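 Cytotoxicity counter screen multiplexed with the beta-lactamase antagonist assay: GripTite HEK293T ER-beta-bla cells were treated 16 hr with test chemicals in the presence of 1nM 17-beta-estradiol, and viability was measured by CellTiter-Glo.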

The target in assay [16] is Progesterone receptor (Homo sapiens) (UniProt P06401). The assay is described as follows: qHTS assay to identify small molecule antagonists of the progesterone receptor (PR) signaling pathway (AID 1346795; active = well fitted inhibition curve with a large enough effect in the signal ratio in the repeat runs, not every such curve was filed as active; the % refers to the signal ratio). The essentials:
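Read-out is fluorescence from the LiveBLAzer B/G FRET substrate, cleaved by a UAS-controlled beta-lactamase in PR-UAS-bla HEK293T cells after 16 hr exposure to compound plus 1 nM promegestone (final), followed by 2 hr at room temperature.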

Assay [17] can be described thus: qHTS assay to identify small molecule antagonists of the progesterone receptor (PR) signaling pathway - cell viability counter screen (AID 1346798). Note: nearly all actives have a fitted effect of over 50% in size. Note: potency is the fitted concentration of half-maximal effect. The essentials:
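HEK293T PR-UAS-bla, 2% charcoal-stripped FBS; 4 hr pre-plate; cpd + R5020, 16 h 37C; LiveBLAzer read first; then CellTiter-Glo 30 min RT, luminescence.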

Assay [18] in a line: qHTS assay to identify small molecule agonists of the TGF-beta/Smad signaling pathway (AID 1346859; active = well fitted activation curve with a large enough effect in the signal ratio in the repeat runs, not every such curve was filed as active; the % refers to the signal ratio; note: series mostly up to about 77 µM). In short, it runs like this: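 SBE-bla HEK 293T, 4,000 cells/well, plated o/n; cpd in DMSO, 5 hr, 37 C/5% CO2; B/G FRET substrate 2 hr RT; ex 405, em 460/530 nm.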

Chain of Thyrotropin-releasing hormone receptor (Homo sapiens) (P34981 whole entry, looked up): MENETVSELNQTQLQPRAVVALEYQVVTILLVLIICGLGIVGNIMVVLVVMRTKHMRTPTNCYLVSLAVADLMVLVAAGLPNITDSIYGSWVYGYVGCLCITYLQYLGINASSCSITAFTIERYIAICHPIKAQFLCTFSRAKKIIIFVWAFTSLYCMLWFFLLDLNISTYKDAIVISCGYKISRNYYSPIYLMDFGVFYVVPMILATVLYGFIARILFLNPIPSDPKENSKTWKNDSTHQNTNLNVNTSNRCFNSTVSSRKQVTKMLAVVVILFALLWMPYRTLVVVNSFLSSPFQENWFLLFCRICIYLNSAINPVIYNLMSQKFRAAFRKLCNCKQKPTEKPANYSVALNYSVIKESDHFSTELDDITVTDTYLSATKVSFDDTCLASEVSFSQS
Chain of Androgen receptor (Homo sapiens) (P10275 whole entry, looked up): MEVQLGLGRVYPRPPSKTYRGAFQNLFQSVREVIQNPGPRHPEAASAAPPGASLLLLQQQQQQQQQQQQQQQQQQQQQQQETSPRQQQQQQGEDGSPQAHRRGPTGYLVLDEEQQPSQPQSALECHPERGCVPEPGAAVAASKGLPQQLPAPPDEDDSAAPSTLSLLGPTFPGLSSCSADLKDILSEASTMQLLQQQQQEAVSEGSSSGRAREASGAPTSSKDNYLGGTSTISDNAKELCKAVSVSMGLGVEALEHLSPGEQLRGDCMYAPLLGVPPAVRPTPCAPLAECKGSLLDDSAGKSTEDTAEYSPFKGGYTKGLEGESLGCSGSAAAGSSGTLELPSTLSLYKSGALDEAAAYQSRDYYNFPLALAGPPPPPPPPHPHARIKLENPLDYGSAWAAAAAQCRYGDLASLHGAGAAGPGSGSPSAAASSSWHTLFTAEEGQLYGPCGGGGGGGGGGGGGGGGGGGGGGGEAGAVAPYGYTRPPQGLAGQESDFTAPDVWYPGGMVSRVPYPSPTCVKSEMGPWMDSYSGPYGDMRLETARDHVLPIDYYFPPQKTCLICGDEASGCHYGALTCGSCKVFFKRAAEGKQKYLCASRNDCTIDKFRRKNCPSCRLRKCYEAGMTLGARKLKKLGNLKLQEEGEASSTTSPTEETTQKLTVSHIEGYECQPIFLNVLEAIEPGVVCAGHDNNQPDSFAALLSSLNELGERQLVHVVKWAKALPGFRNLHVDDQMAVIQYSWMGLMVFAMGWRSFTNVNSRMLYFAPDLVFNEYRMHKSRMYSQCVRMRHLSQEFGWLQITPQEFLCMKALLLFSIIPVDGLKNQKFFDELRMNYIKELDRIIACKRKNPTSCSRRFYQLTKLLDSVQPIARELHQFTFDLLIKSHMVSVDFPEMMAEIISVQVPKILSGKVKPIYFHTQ
Chain of Estrogen receptor (Homo sapiens) (P03372 whole entry, looked up): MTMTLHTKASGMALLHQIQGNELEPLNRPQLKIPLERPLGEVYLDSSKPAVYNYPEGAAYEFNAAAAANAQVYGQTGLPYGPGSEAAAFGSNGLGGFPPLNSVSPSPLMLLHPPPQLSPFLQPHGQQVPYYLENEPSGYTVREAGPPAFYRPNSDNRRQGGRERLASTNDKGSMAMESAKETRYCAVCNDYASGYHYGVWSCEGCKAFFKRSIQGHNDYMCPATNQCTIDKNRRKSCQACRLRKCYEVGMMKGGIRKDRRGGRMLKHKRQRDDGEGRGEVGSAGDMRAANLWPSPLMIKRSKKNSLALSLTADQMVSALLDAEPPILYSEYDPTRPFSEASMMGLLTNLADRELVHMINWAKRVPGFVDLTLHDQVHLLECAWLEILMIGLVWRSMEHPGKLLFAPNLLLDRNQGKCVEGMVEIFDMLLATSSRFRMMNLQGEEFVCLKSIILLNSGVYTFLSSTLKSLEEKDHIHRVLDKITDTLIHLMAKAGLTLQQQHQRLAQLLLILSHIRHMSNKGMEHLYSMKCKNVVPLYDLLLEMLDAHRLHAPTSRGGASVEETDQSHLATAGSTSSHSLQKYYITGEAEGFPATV
Chain of Progesterone receptor (Homo sapiens) (P06401 whole entry, looked up): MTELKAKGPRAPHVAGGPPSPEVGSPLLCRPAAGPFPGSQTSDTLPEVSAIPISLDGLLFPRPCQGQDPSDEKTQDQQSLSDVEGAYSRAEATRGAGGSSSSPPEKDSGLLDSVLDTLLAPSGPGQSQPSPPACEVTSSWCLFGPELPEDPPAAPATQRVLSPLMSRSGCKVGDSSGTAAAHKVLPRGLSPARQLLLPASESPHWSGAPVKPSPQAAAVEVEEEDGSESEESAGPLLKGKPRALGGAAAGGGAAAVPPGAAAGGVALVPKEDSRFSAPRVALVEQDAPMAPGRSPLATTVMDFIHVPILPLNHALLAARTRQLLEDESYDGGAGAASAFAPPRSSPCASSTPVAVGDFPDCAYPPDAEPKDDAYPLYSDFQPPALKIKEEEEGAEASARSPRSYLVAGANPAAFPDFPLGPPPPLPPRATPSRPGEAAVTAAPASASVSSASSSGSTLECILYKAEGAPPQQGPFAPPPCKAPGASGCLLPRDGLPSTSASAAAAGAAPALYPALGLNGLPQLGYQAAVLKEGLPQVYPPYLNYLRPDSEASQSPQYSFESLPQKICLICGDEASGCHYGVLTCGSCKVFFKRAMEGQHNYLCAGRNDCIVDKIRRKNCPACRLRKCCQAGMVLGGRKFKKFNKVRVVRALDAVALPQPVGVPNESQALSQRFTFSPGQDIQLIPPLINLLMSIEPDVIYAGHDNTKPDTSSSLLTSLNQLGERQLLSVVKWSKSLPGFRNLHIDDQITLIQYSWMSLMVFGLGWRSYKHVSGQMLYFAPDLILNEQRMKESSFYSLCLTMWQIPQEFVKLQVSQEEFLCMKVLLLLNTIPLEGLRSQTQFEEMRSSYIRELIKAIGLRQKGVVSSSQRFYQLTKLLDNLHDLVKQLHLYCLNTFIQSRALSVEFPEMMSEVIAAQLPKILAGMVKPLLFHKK
Chain of Thyrotropin receptor (Homo sapiens) (P16473 whole entry, looked up): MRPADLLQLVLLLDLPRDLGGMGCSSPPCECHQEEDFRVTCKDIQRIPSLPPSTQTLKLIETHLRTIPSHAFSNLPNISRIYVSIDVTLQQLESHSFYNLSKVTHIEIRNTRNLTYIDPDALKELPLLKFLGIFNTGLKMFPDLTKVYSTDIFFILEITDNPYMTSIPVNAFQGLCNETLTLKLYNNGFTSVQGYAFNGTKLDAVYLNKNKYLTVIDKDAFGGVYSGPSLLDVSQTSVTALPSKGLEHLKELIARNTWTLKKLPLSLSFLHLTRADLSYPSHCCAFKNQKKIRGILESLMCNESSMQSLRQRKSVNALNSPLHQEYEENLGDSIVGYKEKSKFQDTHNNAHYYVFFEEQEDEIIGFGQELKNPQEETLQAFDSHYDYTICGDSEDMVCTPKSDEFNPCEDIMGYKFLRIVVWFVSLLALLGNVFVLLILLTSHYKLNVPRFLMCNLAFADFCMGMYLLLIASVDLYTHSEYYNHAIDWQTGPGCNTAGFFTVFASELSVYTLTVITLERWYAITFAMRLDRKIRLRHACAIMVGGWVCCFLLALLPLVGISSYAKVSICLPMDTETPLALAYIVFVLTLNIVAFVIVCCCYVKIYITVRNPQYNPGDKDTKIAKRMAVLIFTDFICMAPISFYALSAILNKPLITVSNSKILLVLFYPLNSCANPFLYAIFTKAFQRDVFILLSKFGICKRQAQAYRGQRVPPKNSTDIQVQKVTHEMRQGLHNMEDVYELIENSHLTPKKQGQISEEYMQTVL

As for `O=C(O)C1(C(=O)Nc2ccc(Cl)cc2Cl)CC1`, the Potency entry in assay [1], in assay [3], in assay [4], in assay [5], in assay [6] and in assay [7] was “inactive” in each case. Further, the Potency result in [8] is “inactive”. In addition, in [2], the Potency is 15.4 µM (active). For the same compound, the compound was called inactive in assay [9] and in assay [10].

As to `O=C(c1ccc(F)cc1)C1CCN(CCn2c(=S)[nH]c3ccccc3c2=O)CC1`, the Potency result in assay [1], in [11], in assay [3], in assay [5], in assay [6] and in assay [12] was “inactive” throughout. The Potency entry in [13], in assay [8] and in assay [14] was “inactive” each time. For the same compound, the call in assay [9] and in assay [10] was inactive.

For `Nc1c(CC(=O)O)cccc1C(=O)c1ccc(Br)cc1`, the Potency entry in [1], in assay [2], in assay [15], in [4], in assay [5] and in assay [6] was “inactive” throughout. The Potency result in [7], in [12], in [16], in assay [17] and in [8] was “inactive” throughout. In assay [9], the call was inactive.

Turning to `CCC(C)O` (configuration not stated), the Potency result in assay [1], in assay [11], in [2], in assay [15], in assay [5] and in [6] was “inactive” in each case. In addition, the Potency entry in assay [7], in [16], in assay [17], in assay [8], in [18] and in assay [14] was “inactive” each time. In addition, in assay [9], the outcome was inactive.

Regarding `COC(C)OC`, the Potency result in assay [1], in assay [11], in [2], in [4], in [5] and in assay [7] was “inactive” each time. Further, the Potency result in [12], in [16], in assay [17], in [13], in [8] and in [18] was “inactive” each time. Further, the outcome in assay [9] and in [10] was inactive.

Consider `O=C(OCCc1ccccc1)c1ccccc1`, for which the Potency entry in assay [1], in assay [11], in assay [2], in assay [15], in [5] and in assay [6] was “inactive” each time. The Potency entry in [7], in assay [12], in [17], in assay [8], in assay [18] and in [14] was “inactive” throughout. Also, the outcome in assay [9] and in assay [10] was inactive.

With `CNCCCN1c2ccccc2CCc2ccccc21`, the Potency in [1] was 5.96 µM (active); in assay [2], 23.7 µM (active); in assay [15], 23.7 µM (active); in assay [6] it was 29.8 µM (active); in assay [17] it was 18.8 µM (active); in assay [13] it was 21.1 µM (active). Further, the Potency entry in assay [3], in assay [4], in [5], in assay [7], in [12] and in assay [8] was “inactive” in each case. Further, the Potency result in assay [18] is “inactive”. For the same compound, the compound was classed as inactive in assay [9].

Take `O=C(O)c1ccco1`: the Potency entry in [1], in assay [11], in [2], in [4], in [5] and in assay [6] was “inactive” throughout. Besides, the Potency result in [7], in assay [12], in assay [16], in assay [17], in assay [18] and in assay [14] was “inactive” throughout. In addition, the compound was classed as inactive in [9].

Consider `COC(=O)c1ccc(I)cc1S(=O)(=O)NC(=O)Nc1nc(C)nc(OC)n1`, for which the Potency result in [1], in assay [11], in [2], in assay [15], in assay [5] and in [6] was “inactive” in each case. Besides, the Potency result in [7], in [12], in [16], in assay [17], in [13] and in assay [8] was “inactive” in each case. For the same compound, the Potency entry in assay [18] and in assay [14] was “inactive” each time. In addition, the compound was called inactive in assay [9] and in [10].
